# Test results taken from the supplement of paper PMC6555819.
# Columns and labels:
# Assay in all cases: PBM binding z-score (relative to random genomic background probes); higher = stronger binding; sequences stand for … in GC…GCGATTGACAGCGTAGAATGAAGG
# [1] = system: PPARg:RXRa DBDmut IVT, anti-RXR (DBD mutation: RXRa K156A/R161A, NR concentration 270 nM, RXRa partner concentration 90 nM)
# Procedure, shortened: (§1)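 For binding z-scores, the reference was random background probes on custom Agilent 4×180K protein-binding microarrays. These arrays were incubated 1 h with ligand-free nuclear receptor dimers in PBS pH 7.4, 2% milk, 0.02% Triton X-100, 1 mM DTT, 0.2 mg/mL BSA and 0.4 mg/ml salmon testes DNA. Fluorescence was scanned after antibody detection of each partner (one per run) and regression-normalized.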
# [2] = system: PPARg:RXRa IVT, anti-PPARg (NR concentration 270 nM, RXRa partner concentration 90 nM)
# Procedure, shortened: as §1
# [3] = system: PPARg DBDmut IVT, anti-PPARg (DBD mutation: PPARg1 K132A/R137A, NR concentration 270 nM)
# Procedure, shortened: as §1
# [4] = system: PPARg homodimer (NR concentration 180 nM)
# Procedure, shortened: as §1
# [5] = system: PXR:RXRa (NR concentration 270 nM, RXRa partner concentration 90 nM)
# Procedure, shortened: as §1
# [6] = system: PXR homodimer (NR concentration 270 nM)
# Procedure, shortened: as §1
# [7] = system: RARa:RXR (NR concentration 270 nM, RXRa partner concentration 90 nM)
# Procedure, shortened: as §1
# [8] = system: RARa homodimer (NR concentration 270 nM)
# Procedure, shortened: as §1
# [9] = system: RARb:RXRa (NR concentration 270 nM, RXRa partner concentration 90 nM)
# Procedure, shortened: as §1
# [10] = system: RARb homodimer (NR concentration 270 nM)
# Procedure, shortened: as §1
# [11] = system: RARg:RXRa (NR concentration 270 nM, RXRa partner concentration 90 nM)
# Procedure, shortened: as §1
# [12] = system: RARg homodimer (NR concentration 270 nM)
# Procedure, shortened: as §1
# [13] = system: RXRa DBDmut IVT, anti-RXR (DBD mutation: RXRa K156A/R161A, NR concentration 90 nM)
# Procedure, shortened: as §1
# [14] = system: RXRa homodimer (NR concentration 180 nM)
# Procedure, shortened: as §1
# [15] = system: THRa:RXRa (NR concentration 90 nM, RXRa partner concentration 90 nM)
# Procedure, shortened: as §1
# [16] = system: THRa homodimer (NR concentration 90 nM)
# Procedure, shortened: as §1
# [17] = system: VDR homodimer (NR concentration 270 nM)
# Procedure, shortened: as §1
# [18] = system: VDR:RXRa (NR concentration 270 nM, RXRa partner concentration 90 nM)
# Procedure, shortened: as §1
Sequence,PBM binding z-score [1],PBM binding z-score [2],PBM binding z-score [3],PBM binding z-score [4],PBM binding z-score [5],PBM binding z-score [6],PBM binding z-score [7],PBM binding z-score [8],PBM binding z-score [9],PBM binding z-score [10],PBM binding z-score [11],PBM binding z-score [12],PBM binding z-score [13],PBM binding z-score [14],PBM binding z-score [15],PBM binding z-score [16],PBM binding z-score [17],PBM binding z-score [18]
ATATGTAGGTTAGTGTCATTCAGAAAGTAGGGAA,6.62,6.21,2.47,1.86,1.09,0.763,1.32,2.19,1.4,1.31,1.14,1.06,0.868,0.992,0.837,0.558,0.794,
ATATGTAGATTAGGGTCATTCAGAAAGTAGGGAA,1.94,2.96,1.38,2.2,3.84,1.24,4.48,1.28,2.92,3.09,3.47,2.29,2.09,4.53,3.9,2.95,3.14,
CGAATTAGGTCACCAGGACAGTGAAGAGGTTGGA,8.17,8.71,2.04,2.36,1.78,0.578,2.92,0.711,4.52,3.77,4.66,5.28,1.56,3.42,3.98,2.96,0.575,
CGAACTAGGTCGAAGGACAGTGAAAGGCGACGTA,4.92,5.17,-0.201,0.0184,-0.467,-0.851,-0.0163,-0.8,1.18,0.802,0.619,1.1,0.469,0.475,0.508,-0.399,-0.311,
ATATGTAGGTTAAGGTCATTCAGAAAGTAGGGAA,7.09,7.46,2.29,3.37,4.99,3.21,4.73,2.27,4.35,4.18,4.81,4.96,2.75,4.96,4.41,4.8,4.05,
CGAAATAGGTCACCAGGACAGTGAAGAGGTTGGA,7.94,8.03,1.09,1.95,2.67,0.221,3.82,1.35,4.78,3.91,5.54,5.96,0.868,5.18,3.12,0.942,0.687,
CGAACTAGGTCAAAGGAGAGTGAAAGGCGACGTA,8.02,7.99,0.59,0.681,1.1,-0.124,1.85,-0.114,3.65,2.43,3.75,4.22,1.62,3,2.32,0.277,0.0165,
CGAACTAGGTCACCAGGAAAGTGAAGAGGTTGGA,8.65,8.74,0.796,2.05,1.48,-0.0939,2.37,0.814,4.29,3.18,4.45,5.45,1.53,3.53,2.91,1.04,0.43,
ATATGTAGGTTAGGGTGATTCAGAAAGTAGGGAA,6.7,6.39,1.41,2.93,1.04,1.31,1.3,1.25,1.38,1.48,0.779,0.813,0.979,1.02,2,1.65,0.713,
CGAACTAGGTCACCAGGACTGTGAAGAGGTTGGA,8.46,8.71,1.86,3.94,1.55,-0.354,2.79,0.25,4.27,3.39,4.54,5.16,1.46,3.6,3.24,1.3,0.447,
ATATGTAGGTTAGGGTCATTCAAAAAGTAGGGAA,6.37,6.88,2.24,2.6,4.47,2.2,5.13,2.37,3.59,3.59,4.25,3.19,2.67,5.4,4.28,3.27,3.17,
CGAGCTAGGTCAAAGGACAGTGAAAGGCGACGTA,3.53,3.85,-0.971,1.2,1.01,-0.591,2.39,-0.312,4.04,2.82,4.31,4.87,1.29,2.99,2.3,0.253,0.416,
CGACCTAGGTCACCAGGACAGTGAAGAGGTTGGA,4.19,4.65,-0.593,1.87,1.62,-0.328,2.95,-0.595,4.37,3.51,5.3,5.83,1.6,3.92,3.44,1.53,0.503,
ATATGTAGGTTAGGGTCATTTAGAAAGTAGGGAA,6.56,6.66,2.64,3.47,4.23,1.89,4.82,1.85,3.33,3.38,3.86,2.8,2.29,5.07,4.06,3.22,3.84,
CGAACTAGGTCAGAGGACAGTGAAAGGCGACGTA,7.39,7.68,-0.191,1.33,0.248,-0.238,0.823,-0.0193,3.36,2.41,2.82,3.91,0.547,1.54,1.76,0.433,-7.91e-05,
ATATCTAGGTTAGGGTCATTCAGAAAGTAGGGAA,6.71,6.95,2.23,3.98,4.33,2.01,4.78,2.98,3.43,3.56,4.06,3.32,2.56,4.98,4.14,3.56,4.16,
CGAACTAGGTCAAAGGACAGTAAAAGGCGACGTA,8.07,8.42,0.249,1.7,1.14,0.0773,2.09,0.769,4.06,2.85,4.05,4.79,1.33,3.25,2.75,0.556,0.392,

Sequence,PBM binding z-score [1],PBM binding z-score [2],PBM binding z-score [3],PBM binding z-score [4],PBM binding z-score [5],PBM binding z-score [6],PBM binding z-score [7],PBM binding z-score [8],PBM binding z-score [9],PBM binding z-score [10],PBM binding z-score [11],PBM binding z-score [12],PBM binding z-score [13],PBM binding z-score [14],PBM binding z-score [15],PBM binding z-score [16],PBM binding z-score [17],PBM binding z-score [18]
CGAACTAGGTCACCAGGACAGTGCAGAGGTTGGA,8.28,8.75,0.713,2.02,1.73,0.15,2.58,0.578,4.14,3.73,4.5,5.27,1.53,3.58,3.36,2.27,0.862,
CGAACTAGGTCACCAGGACAATGAAGAGGTTGGA,7.84,9.01,1.88,1.94,1.49,0.22,2.43,0.0185,4.21,3.4,4.27,5.1,1.58,3.35,3.7,2.12,0.459,
ATATGTAGGTTAGGGTCATTGAGAAAGTAGGGAA,6.25,6.47,1.4,2.67,4.2,1.72,4.69,2.38,3.59,3.51,4.09,3.1,2.32,5.3,4.13,3.44,3.55,
CGAACTAGGTCAAAAGACAGTGAAAGGCGACGTA,7.84,7.79,0.23,0.576,0.624,-0.275,1.45,-0.196,3.17,1.72,,3.68,1.21,2.54,1.64,-0.0657,-0.0484,
ATATGTAGGTTAGGGTCGTTCAGAAAGTAGGGAA,6.06,6.47,2.98,2.38,2.11,1.67,2.37,1.51,1.92,2.05,1.69,1.16,1.52,2.44,2.85,1.95,2.55,
CGAACTAGGTCACCAGGACAGTTAAGAGGTTGGA,8.1,8.64,5.1,2.14,1.49,0.424,2.73,0.481,4.2,3.53,,5.1,1.21,3.22,3.41,1.68,0.347,
TCGAGTAGGTTACGGTGGCATTCAGGGATGAAGA,3.28,3.56,,0.177,-0.0566,-0.975,0.611,-0.958,0.864,0.0468,0.487,0.23,-0.239,0.829,0.835,-0.365,-0.35,0.16
ATAAGTAGGTTAGGGTCATTCAGAAAGTAGGGAA,6.82,6.77,2.11,3.79,4.78,3.26,5.36,2.72,3.63,3.7,,3.3,2.39,5.12,4.31,3.58,4.32,
CCGAGTAGGTTAGGAGGGGGCATTCAGTGCGAAT,3.01,4.36,,2.59,4.53,6.27,2.88,0.952,2.06,2.05,2.89,2.76,1.76,1.87,3.46,1.44,4.12,4.91
CGAACTAGGTCAAAGGACAGGGAAAGGCGACGTA,7.68,8.19,4.37,2.31,0.895,-0.253,2.37,0.0193,3.9,3.14,,4.68,1.07,2.78,2.49,0.631,0.464,
CGAACTAGGTCACCCGGACAGTGAAGAGGTTGGA,8.23,8.41,0.442,2.42,1.55,0.0197,2.64,0.174,4.22,3.23,4.48,5.44,1.27,2.93,2.98,1.47,1.13,
CTATGAAGGTTAAGGGGGTCATTCAGTTTGAAAG,3.68,5.15,,4.25,6.22,13.8,6.01,2.51,4.05,4.39,5.59,4.32,2.92,6.52,3.97,2.22,6.88,7.95
ATATGTAGGTTAGAGTCATTCAGAAAGTAGGGAA,6.33,6.41,1.55,1.2,0.349,0.624,0.989,1.78,1.02,0.746,0.752,0.891,0.428,0.703,,0.254,0.387,
TCGAGTAGGTTACGGGGGCATACAGGGATGAAGA,5.24,5.71,,3.33,2.97,1.54,3.27,0.305,2.65,2.05,3.68,2.84,1.44,3.07,3.53,1.18,2.83,3.54
CTATGTAGGTTAAGGGGGCCATTCAGTTTGAAAG,7.13,7.17,,1.77,2.69,3.67,2.17,0.379,1.94,1.71,2.17,1.78,1.21,1.73,2.02,0.914,1.98,4.74
CTATTTAGGTTAAGGGGGTCATTCAGTTTGAAAG,6.86,6.59,,5.85,5.9,12.3,5.84,2.72,3.71,3.95,5.19,4.01,2.74,5.73,4.05,2.07,6.2,7.31
